The results in this text go back to PubChem BioAssay AID720519 (National Center for Advancing Translational Sciences (NCATS), 2013).

Results filed as inconclusive are left out. A call without a number means that no potency is given here. Active and inactive are the calls of the source. The call rests on the fitted dose curve; in most records, active means well fitted activation curve with a large enough effect; inconclusive means small, poorly fitted or top-dose-only effect; inactive means flat fitted curve, though single readings scatter.

The nature of this experiment: qHTS for Inhibitors of Cell Surface uPA Generation: Confirmatory Assay for Cherry-picked Compounds. In outline:
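RAW 264.7 cells at 4000/well, incubated overnight, then treated with compounds. After 24 h at 37 C, viability was read by ATPlite luminescence. An increase in signal indicates blocked uPA-dependent LF entry.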
(Quantitative high-throughput screening tests each substance at several concentrations.)
Potency means the concentration at half of the fitted maximal effect.

As to `COc1ccc(-c2cccc(-c3cc(=O)oc4cc(OC)c(OC)c(OC)c34)c2)cc1`, the Potency entry is “inactive”.

With `COc1ccc(C(=O)OCC(=O)N(C)C2CCS(=O)(=O)C2)cc1S(=O)(=O)N(C)Cc1ccccc1` (stereo unspecified), the Potency entry is “inactive”. Next, `COc1ccc(C[C@@H]2OC3(C=CC(=O)C=C3)O[C@H]2Cc2ccc(OC)cc2)cc1`: “inactive”. Consider `O=C(NCCOc1ccc(F)cc1)C1CCN(S(=O)(=O)c2ccccc2)CC1`, for which the Potency entry was “inactive”. Then `O=C(Cn1cnc2c(OCc3ccccc3)ncnc21)NCCCN1CCCC1=O`, with “inactive”; and `O=C(c1ccc(NC(=S)NCc2ccc(Cl)cc2)cc1)N1CCCCC1`, with “inactive”; and `CCS(=O)c1scc(-c2ccc(Cl)cc2)c1C#N` (stereo unspecified), with “inactive”. Then `CCCCn1c(=NC(=O)c2ccco2)c(C(=O)OCC)cc2c(=O)n3cccc(C)c3nc21`, with “inactive”; and `Cc1ccc(-n2ncc(C(=O)NC3CC3)c2C2CCN(C(=O)OC(C)(C)C)CC2)cc1`, with “inactive”; and `COc1cc(C2/C(=C(\O)c3ccc4c(c3)CC(C)O4)C(=O)C(=O)N2CC2CCCO2)cc(OC)c1OC` (stereo unspecified), with “inactive”. As to `O=C(NCc1ccccn1)C1CCN(C(=O)c2cc3sccc3n2Cc2ccc(F)cc2)CC1`, the Potency entry is “inactive”. Next, `COc1ccccc1NS(=O)(=O)c1cc(NC(=O)CCc2nc3ccccc3c(=O)[nH]2)ccc1C`: “inactive”.

On to `Cn1c(=O)c2c(ncn2CCO)n(C)c1=O`, for which the Potency entry is “inactive”.

As for `CCCCNC(=O)c1cc2c(-c3ccc(Cl)cc3)nn(C)c2s1`, the Potency entry was “inactive”. Take `CCn1nc(NS(=O)(=O)c2ccccc2)c2cc3cc(C)ccc3nc21`: the Potency entry is “inactive”. Then `C#CCN1C=C(C(=O)OCC)C(C)NS1(=O)=O` (stereo unspecified), with “inactive”. In the case of `Cc1ccc(S(=O)(=O)N2CCN(C(=O)c3n[nH]c(=O)c4ccccc34)CC2)cc1`, the Potency result was “inactive”. Next, `O=[N+]([O-])c1cccc(-c2noc(-c3cccs3)n2)c1`: “inactive”; `Cn1cnc([N+](=O)[O-])c1Sc1ccc(Br)cc1`: “inactive”.

For `CN(Cc1ccc(C(C)(C)C)cc1)C(=O)Cc1ccc(S(=O)(=O)N2CCOCC2)s1`, the Potency entry was “inactive”. Next, `COc1ccc([C@H]2[C@H](C(=O)OC(C)(C)C)N3N=Cc4ccccc4C3C23C(=O)c2ccccc2C3=O)cc1OC` (stereo partly specified): “inactive”. Next, `O=C(N/N=C/c1cccnc1)c1ccccc1[N+](=O)[O-]`: “inactive”.

Consider `CC(C)NCC1CCc2cc(CO)c([N+](=O)[O-])cc2N1` (stereo unspecified), for which the Potency entry was “inactive”. Next, `CN(CCCNC(=O)Cn1cccc1C(=O)c1ccccc1)C1CCCCC1`: “inactive”; `N/C(=N/OC(=O)c1ccccc1F)c1nonc1N`: “inactive”. Next, `CCC1(C)NC(=O)N(CC(=O)Nc2sc3c(c2C(N)=O)CCC3)C1=O` (stereo unspecified): “inactive”.

On to `O=C(c1cc([N+](=O)[O-])cc([N+](=O)[O-])c1)N(c1ccccn1)c1ccccn1`, for which the Potency entry is “inactive”. Next, `S=C(Nc1ccccc1Cl)N1CCCC(c2ccccc2)=N1`: 13.1 µM (active); `NC(=O)c1cc2ccncc2c2ccccc12`: “inactive”; `COc1ccc(-n2nc(C(=O)Nc3cc(OC)c(OC)c(OC)c3)c3ccccc3c2=O)c(OC)c1`: “inactive”.

Regarding `Cc1cccc(C(=O)Nc2cc(=O)n(C)c(=O)n2C)c1`, the Potency entry was “inactive”. Consider `Cc1ccc(NS(=O)(=O)c2c(C)nc3sccn3c2=O)c(C)c1`, for which the Potency entry was “inactive”. Then `CC(NC(=O)NC1CCCCC1)C(c1cccs1)N1CCN(C)CC1` (stereo unspecified), with “inactive”; and `Cc1cc(C)c(NC(=O)Cn2nnc(C(=O)NCc3ccc4c(c3)OCO4)c2N)c(C)c1`, with “inactive”. Next, `O=C(NCc1ccc2c(c1)OCO2)c1ccccn1`: “inactive”; `COc1ccc(-c2cc3nc(C)cc(-c4ccc(OC)cc4)n3n2)cc1`: “inactive”. Turning to `O=[N+]([O-])c1ccc(C[n+]2cccc(O)c2)cc1`, the Potency result was “inactive”. `CC(C)CN(C(=O)CN1CCC(C)CC1)c1c(N)n(CC(C)C)c(=O)[nH]c1=O`: the Potency result was “inactive”.

As to `C[C@H](CO)N1C[C@H](C)[C@@H](CN(C)C(=O)Nc2ccccc2)Oc2c(NS(=O)(=O)c3ccccc3)cccc2C1=O`, the Potency entry was “inactive”. Next, `c1csc(CN2CCOCC2)c1`: “inactive”; `CC1(C)S[C@@H]2[C@H](NC(=O)C(C(=O)O)c3ccccc3)C(=O)N2[C@H]1C(=O)O` (stereo partly specified): “inactive”; `Cc1cc(C)nc(N2N=C(C(F)(F)F)CC2=O)n1`: “inactive”. Next, `COc1ccc(C2C(C(=O)c3ccc(C)o3)=C(O)C(=O)N2CC2CCCO2)cc1OC` (stereo unspecified): “inactive”; `O=C(O)CSc1nnc(COc2ccccc2)n1-c1ccccc1`: “inactive”.

In the case of `CCCCn1c(C2CCCCC2)nc2cc3[nH]c(=O)c(C(C)C)nc3cc21`, the Potency entry is “inactive”. For the compound `C=CC[n+]1c(/C=C/c2ccc(OC(C)=O)c(OC)c2)ccc2ccccc21`, the Potency entry is “inactive”. Next, `CC(C)(C)OC(=O)N(Cc1ccccc1)Cc1ccccc1OCc1cccc(NC(=O)C2CC2)c1`: “inactive”; `C=CCn1c(C)cc(C(=O)COC(=O)/C=C/c2cccc(OC)c2)c1C`: “inactive”. Next, `COc1ccc(NS(=O)(=O)c2c(C)n(C)c(=O)n(C)c2=O)cc1OC`: “inactive”. Then `CC1(C(=O)OCC(=O)Nc2ccc(Cl)cn2)CC1(Cl)Cl` (stereo unspecified), with “inactive”. As to `Fc1ccc(N2CCN(c3nc(CN4CCOCC4)nc4scc(-c5ccccc5)c34)CC2)cc1`, the Potency result is “inactive”. Next, `O=C1c2ccccc2[C@@H]2C[C@H](NC34CC5CC(CC(C5)C3)C4)[C@@H](O)CCN12`: “inactive”. Next, `S=C(Nc1ccccc1Oc1ccccc1)NC1CCCC1`: “inactive”; `Nc1nc2ccc(Br)cc2o1`: “inactive”; `NC(=O)C1CCN(C(=O)c2cccc3ccccc23)CC1`: “inactive”. Then `CNS(=O)(=O)c1cc(-c2nnc(Nc3ccc(CC(N)=O)cc3)c3ccccc23)ccc1C`, with “inactive”. On to `Cc1cc(C)n(-c2cc(C(=O)O)cc(C(=O)O)c2)n1`, for which the Potency result was “inactive”. Next, `O=C(O)c1ccc(-c2ccc(/C=C3\NC(=O)N(Cc4ccc(Cl)cc4)C3=O)o2)cc1`: “inactive”; `Cc1nc(SCc2nc3ccccc3[nH]2)c2oc3cc([N+](=O)[O-])ccc3c2n1`: “inactive”; `COc1ccc(NS(=O)(=O)c2cc(NS(=O)(=O)c3cc(C(=O)O)ccc3OC)ccc2C)cc1`: “inactive”. On to `Cn1c(SCC(=O)NNC(=O)c2ccc(Br)cc2)nnc1-c1cccnc1`, for which the Potency entry is “inactive”. Then `CCOc1cc(C(=S)N2CCOCC2)ccc1OC(=O)c1cccc(C)c1`, with “inactive”; and `CC(=O)Oc1ccccc1C(=O)Nc1ccccc1C(=O)N1CCCC1`, with “inactive”. Next, `CCOc1ncccc1C(=O)NCc1ccccc1Cl`: “inactive”; `COc1ccc(Cl)cc1NC(=O)CSc1nc(=O)n(CCN(C)C)c2c1CCCC2`: “inactive”. Then `COc1cc(N/C(N)=N/c2nc(C)cc(C)n2)cc(OC)c1`, with “inactive”; and `Cc1ccc(C23CC4CC(CC(C(=O)NN)(C4)C2)C3)cc1`, with “inactive”; and `O=C(CCS(=O)(=O)c1ccc2c(c1)NC(=O)CS2)NCCc1ccc(Cl)cc1`, with “inactive”. `CC(=O)NCCc1cnc[nH]1`: the Potency result is “inactive”. Next, `CCCCN(CC(=O)NCc1ccc(F)cc1)C(=O)c1ccco1`: “inactive”.

For `CN(C(=O)c1ccccc1C(=O)OCC(=O)NCc1ccccc1)C1CCCCC1`, the Potency result was “inactive”. Then `C=CC1=C(C(=O)O)N2C(=O)[C@@H](NC(=O)/C(=N\O)c3csc(N)n3)[C@H]2SC1` (stereo in doubt), with “inactive”. Next, `Cc1cc(OC(C)C(=O)NCc2ccccn2)c2c(C)cc(=O)oc2c1` (stereo unspecified): “inactive”; `COc1ccc(C2=Nc3ccccc3C2(O)CCN2C(=O)c3ccccc3C2=O)cc1` (stereo unspecified): “inactive”. Next, `COC(=O)Cc1c(C)c2ccc(OCC(=O)N3CCCC(C)C3)c(C)c2oc1=O` (stereo unspecified): “inactive”. Take `O=C(CCCC(=O)N(c1cccc(F)c1)C(C(=O)NC1CCCC1)c1ccc(O)cc1)Nc1ccccn1` (stereo unspecified): the Potency entry is “inactive”.
